Experimental findings from the supplement of paper PMC6555819 are described below.

Common to all, as to assay: PBM binding z-score (relative to random genomic background probes); higher = stronger binding; sequences stand for … in GC…GCGATTGACAGCGTAGAATGAAGG
Test [1] deals with FXR:RXRa (NR concentration 270 nM, RXRa partner concentration 90 nM). In short, it runs like this: (§1)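 Ligand-free nuclear receptor dimers were bound for 1 h to custom Agilent 4×180K protein-binding microarrays. Detection used antibodies against each partner (one per run). Binding z-scores rest on regression-normalized fluorescence, with random background probes as the reference.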

The test system of test [2] is LXRa:RXRa (NR concentration 270 nM, RXRa partner concentration 90 nM). The procedure, abridged:
as §1

For test [3], the system named is LXRa homodimer (NR concentration 270 nM). In short, it runs like this: as §1
For test [4], the system named is LXRb:RXRa (NR concentration 270 nM, RXRa partner concentration 90 nM). The procedure, abridged:
as §1

Test [5] relates to LXRb homodimer (NR concentration 270 nM). In short, it runs like this: as §1
The subject of test [6] is PPARa:RXRa (NR concentration 270 nM, RXRa partner concentration 90 nM). The procedure, abridged: as §1
The subject of test [7] is PPARg:RXRa (NR concentration 180 nM, RXRa partner concentration 90 nM). In short, it runs like this: as §1
Test [8] concerns PPARg:RXRa 270nM:90nM, anti-RXR (NR concentration 270 nM, RXRa partner concentration 90 nM). In short, it runs like this:
as §1

In test [9] the test system is PPARg:RXRa 30nM:10nM, anti-RXR (NR concentration 30 nM, RXRa partner concentration 10 nM). In short, it runs like this: as §1
The subject of test [10] is PPARg:RXRa 90nM:30nM, anti-RXR (NR concentration 90 nM, RXRa partner concentration 30 nM). In short, it runs like this: as §1
For test [11], the system named is PPARg:RXRa DBDmut IVT, anti-RXR (DBD mutation: RXRa K156A/R161A, NR concentration 270 nM, RXRa partner concentration 90 nM). The procedure, abridged: as §1
Test [12] deals with PPARg:RXRa IVT, anti-PPARg (NR concentration 270 nM, RXRa partner concentration 90 nM). The procedure, abridged: as §1
Test [13] has as its system PPARg DBDmut:RXRa IVT, anti-PPARg (DBD mutation: PPARg1 K132A/R137A, NR concentration 270 nM, RXRa partner concentration 90 nM). The procedure, abridged: as §1
For test [14], the system named is PPARg DBDmut IVT, anti-PPARg (DBD mutation: PPARg1 K132A/R137A, NR concentration 270 nM). In short, it runs like this: as §1
The subject of test [15] is PPARg homodimer (NR concentration 180 nM). In short, it runs like this: as §1
Test [16] deals with PXR:RXRa (NR concentration 270 nM, RXRa partner concentration 90 nM). The procedure, abridged: as §1
Test [17] relates to PXR homodimer (NR concentration 270 nM). In short, it runs like this: as §1
Test [18] concerns RARa:RXR (NR concentration 270 nM, RXRa partner concentration 90 nM). The procedure, abridged: as §1
The subject of test [19] is RARa homodimer (NR concentration 270 nM). In short, it runs like this: as §1
For test [20], the system named is RARb:RXRa (NR concentration 270 nM, RXRa partner concentration 90 nM). In short, it runs like this: as §1

CCGACTGGGACAAAGGTTACCATACTCAGTACGA: the PBM binding z-score in test [1] was 0.993; in test [2] it was 1.51; in test [3], 0.114; in test [4], 1.8; in test [5], -0.631; in test [6] it was 4.69. For the same sequence, the PBM binding z-score came to 9.69 in [7]; 8.78 in [8]; 8.13 in [9]; 10.5 in test [10]; 3.26 in test [11]; 5.21 in test [12]. For the same sequence, the PBM binding z-score is 0.234 in test [13]; 0.111 in test [14]; 1.47 in test [15]; 1.51 in [16]; -0.265 in test [17]; 2.39 in test [18]. In addition, the PBM binding z-score in [19] stood at 0.207; in test [20] it was 2.03.

For the sequence TAGCCTAGGTCATGGGCCGGTATACCACGCGAAC, the PBM binding z-score in test [1] is 4.76; in test [2], 3.42; in test [3], 0.261; in test [4], 2.72; in test [5] it was 0.0172; in test [6], 4.23. For the same sequence, the PBM binding z-score in [7] was found to be 3.35; in test [8], 3.56; in test [9], 0.856; in test [10], 2.46; in test [11], 1.46; in test [12], 3.44. Moreover, the PBM binding z-score in [13] was -0.00724; in [14] it was -0.404; in [15] it was 1.23; in test [16], 1.8; in test [17], -0.488; in test [18], 2.94. The PBM binding z-score in [19] was -0.0532; in [20], 3.9.

Take GCTAGCTGGCCATTTGGGTCACTCAATGACGGGC: the PBM binding z-score in test [1] was -0.265; in test [2] it was -0.387; in test [3], -0.995; in [4], -0.164; in [5], -1.15; in test [6], 0.689. The PBM binding z-score was 0.205 in test [7]; -0.0931 in [8]; -1 in [9]; -0.612 in [10]; 0.293 in [11]; 1.17 in test [12]. For the same sequence, the PBM binding z-score in test [13] was -0.756; in test [14] it was -0.983; in [15], -0.342; in test [16], -0.0667; in [17] it was -0.751; in test [18], 0.365. Besides, the PBM binding z-score is -1.31 in [19] and 0.859 in test [20].

Regarding TATTGTAGATCAGCAGGTTAAGAAAGCTGGCCAA, the PBM binding z-score in [1] is -0.221; in test [2], -0.214; in test [3], -0.56; in test [4] it was -0.0553; in test [5] it was -0.105; in test [6], 0.342. Moreover, the PBM binding z-score is -0.269 in test [7]; 0.483 in test [8]; -0.249 in test [9]; 0.429 in test [10]; -0.472 in test [11]; 0.909 in test [12]. In addition, the PBM binding z-score was 0.264 in test [13]; -0.14 in [14]; -0.31 in test [15]; -0.184 in test [16]; -0.219 in [17]; -0.00412 in [18]. In addition, the PBM binding z-score is -0.421 in test [19] and -0.104 in [20].

On to CCTTACGGGTCACTACAGGTTATAGCATCGGAGT, for which the PBM binding z-score came to 4.92 in [1]; 8 in test [2]; 2.22 in test [3]; 6.14 in test [4]; 0.211 in [5]; 4.69 in [6]. For the same sequence, the PBM binding z-score in test [7] was 3.41; in test [8], 3.84; in test [9], 1.46; in [10], 2.62; in test [11], 2.72; in test [12], 3.21. For the same sequence, the PBM binding z-score worked out at 0.858 in test [13]; 0.751 in [14]; 1.99 in test [15]; 4.52 in test [16]; 0.327 in [17]; 4.47 in [18]. In addition, the PBM binding z-score in test [19] stood at 1.02; in test [20], 3.91.

With ATCTCTAGGTAAGACTCGGTTCAGTGAAGAACGC, the PBM binding z-score in [1] was 0.472; in test [2] it was 0.583; in test [3] it was 0.614; in test [4], 0.263; in [5], 1.07; in [6], -0.0579. The PBM binding z-score in test [7] is -0.0197; in test [8], 0.126; in [9], 0.0672; in test [10], 0.278; in [11] it was 2.07; in test [12] it was 1.14. Also, the PBM binding z-score was 0.784 in [13]; 0.701 in test [14]; 0.702 in [15]; 0.669 in test [16]; 1.18 in test [17]; 0.0867 in test [18]. Further, the PBM binding z-score in test [19] worked out at 1.5; in test [20] it was 0.192.
